Test results as given in PubChem BioAssay AID485297 (National Center for Advancing Translational Sciences (NCATS), 2010).
In all, about 320,000 compounds went through this assay and about 9,100 (2.8%) were called active. Entries that show only a call come without a potency. About 3% were inconclusive and are not listed. Calls follow the shape of the dose curve; as a rule, active = well fitted activation curve with a large enough effect; inconclusive = small, poorly fitted or top-dose-only effect; inactive = no such curve, though single readings can be large or run the other way. The full list was thinned out, with actives kept by preference.

Assay: qHTS Assay for Rab9 Promoter Activators; also: nearly all actives have a fitted effect of over 60% in size
Details: Huh7 Rab9 promoter-luciferase reporter, luminescence, 24 h; series mostly up to 9.22 µM
How it was run: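 Promoter activation is measured as luciferase luminescence in Huh7 cells stably transfected with a Rab9 promoter–luciferase construct, following 24 h compound exposure at 37 °C and 10 min reagent incubation at ambient temperature.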
Potency is read from the fitted curve at half-maximal effect.

Row | Structure (SMILES) | Potency
1 | CCNC(=O)CC1C(=O)N(c2ccc(OC)cc2)C(=S)N1CCc1ccncc1 (centres undefined) | inactive
2 | O=[N+]([O-])c1cccc(C2=NCCS2)c1 | inactive
3 | N#CC(=C1CCCC1)c1nc(-c2ccc(Cl)cc2)cs1 | 3.16 µM (active)
4 | COc1ccc(-c2noc(-c3cccc(OC)c3OC)n2)cc1OC | 2.24 µM (active)
5 | CC(=O)Nc1ccc(S(=O)(=O)N(C)c2nc3ccccc3nc2Cl)cc1 | inactive
6 | CC(C)COC(=O)c1ccc(NC(=O)C2C3C=CC(C3)C2C(=O)O)cc1 (centres undefined) | 2.24 µM (active)
7 | CC(C)(CSc1nncn1/N=C/c1ccco1)NS(=O)(=O)c1ccc(Cl)cc1 | inactive
8 | COc1ccc(-c2noc(CNC(=O)C(C)Oc3ccccc3)n2)cc1 (centres undefined) | inactive
9 | CC(=O)c1ccc(NC(=O)CSC(=S)N2CCCC2)cc1 | inactive
10 | COc1cc([N+](=O)[O-])ccc1NC(=O)COC(=O)CCOc1ccc(C)cc1 | inactive
11 | Cc1ccc(-n2ncc3c(Nc4cccc(C(=O)O)c4)ncnc32)cc1 | 0.355 µM (active)
12 | Cc1ccc(-c2nnc(-n3nnc4ccccc43)c3ccccc23)cc1 | inactive
13 | CCOc1ccc(C(=O)Nc2ccncc2)cc1 | inactive
14 | CN(c1ccccc1)S(=O)(=O)c1ccc(Cl)c(C(=O)NCCc2c[nH]c3ccccc23)c1 | inactive
15 | COc1ccc(OC)c(/C=C/C(=O)OCC(=O)Nc2ccc3c(c2)OCCO3)c1 | inactive
16 | COc1cccc(-n2c(SCC(=O)NC3CCS(=O)(=O)C3)nc3ccccc3c2=O)c1 (centres undefined) | inactive
17 | CC1(C)O[C@@H]2[C@H](O1)[C@@H](CO)O[C@H]2n1c(N2CCCCC2)nc2c(N)ncnc21 | inactive
18 | Cc1nc2ccccc2c(-c2ccccc2)c1C(=O)c1ccccc1 | inactive
19 | Cc1ccc(SCCC(=O)NCc2ccccn2)cc1 | inactive
20 | CCOC(=O)CN(C(=O)CN1CCOCC1)c1ccc(Br)cc1 | inactive
21 | Cc1ccc(Cn2ccc(NC(=O)C3C4CCC(C4)C3C(=O)O)n2)cc1 (centres undefined) | inactive
22 | COc1ccc(OCc2cccc(C(=O)N3CCCC3)c2)cc1 | 0.398 µM (active)
23 | CN(C)/C=C/C(=O)c1ccccc1F | inactive
24 | O=C(Nc1nc(-c2cccnc2)cs1)c1ccccc1F | 3.55 µM (active)
25 | CC(NC(=O)c1cccc(S(=O)(=O)N2CCc3ccccc3C2)c1)c1ccco1 (centres undefined) | inactive
26 | N/C(=N\OC(=O)N1c2ccccc2Sc2ccccc21)c1ccc(Br)cc1 | inactive
27 | O=C(Nc1cc(C(F)(F)F)ccc1Cl)C(=O)N1CCCCC1 | inactive
28 | CCCC(NCC(=O)Nc1ccccc1C(=O)NC1CC1)c1ccccc1 (centres undefined) | inactive
29 | Cc1ccccc1Nc1nc(-c2cccnc2)cs1 | 2 µM (active)
